Measurements as given in PubChem BioAssay (Tox21).
Records with an inconclusive call do not appear. The source made the active and inactive calls. Unless noted, calls follow the shape of the full dose curve.

How the values were obtained:
[1] = Nuclear factor erythroid 2-related factor 2/antioxidant responsive element (Nrf2/ARE) small molecule agonists: qHTS cell viability counter screen in human keratinocytes (AID 1919968; active = well fitted curve in the direction sought with a large enough effect in the repeat runs; an effect the other way counts as inactive or inconclusive; also: nearly all actives have a fitted effect of over 55% in size; also: potency is read from the fitted curve at half-maximal effect)
Summary of the method: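 KeratinoSens HaCaT cells, 1,500/well, preincubated 5 h, then exposed to compounds in DMSO for 23 h at 37 C/5% CO2. Viability read as CellTiter-Fluor fluorescence after 1 h, in the same wells as the ARE-luciferase read.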

[2] = Nuclear factor erythroid 2-related factor 2/antioxidant responsive element (Nrf2/ARE) small molecule agonists: luciferase reporter gene qHTS assay in human keratinocytes (AID 1919969); also: nearly all actives have a fitted effect of over 35% in size; also: potency is read from the fitted curve at half-maximal effect
[3] = target: Gonadotropin-releasing hormone receptor (Homo sapiens) (UniProt P30968); assay: Human gonadotropin-releasing hormone receptor (GnRHR) small molecule agonists, calcium flux assay in GnRHR-HEK293 cells (AID 1920063); also: nearly all actives have a fitted effect of over 35% in size
Summary of the method: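 HEK293 cells stably expressing human GnRHR were dye-loaded for 1 h at 37 C. Compound was added in agonist mode and fluorescence (Ex/Em 480/540) recorded kinetically for 3 min. Fifteen concentrations, triplicates.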

[4] = p53 small molecule agonists, cell-based qHTS assay with human liver microsomes (AID 1963577);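 also: p53 response element beta-lactamase reporter cells with liver microsomes plus NADPH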
Summary of the method: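 p53RE-bla cells; 5 h settle, 37 C/5% CO2; cpd + HLM 0.5 mg/mL + NADPH 0.5 mg/mL (final); 16 h 37 C; LiveBLAzer 2 h RT dark; fluorescence readout.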

[5] = p53 small molecule agonists, cell-based qHTS assay with rat liver microsomes (AID 1963578)
Summary of the method: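 Rat liver microsome activation: microsomes 0.5 mg/mL, NADPH 0.5 mg/mL final; p53RE-bla cells, 16 h 37 C; LiveBLAzer readout, 2 h RT dark.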

[6] = p53 small molecule agonists, cell-based qHTS assay with human liver microsomes: qHTS cell viability counter screen (AID 1963579); also: nearly all actives have a fitted effect of over 45% in size
Summary of the method: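 Luminescent CellTiter-Glo read-out, 30 min at room temperature, gauged cytotoxicity in p53RE-bla cells exposed 16 h at 37 C to DMSO-dissolved compounds with metabolic activation by human liver microsomes and NADPH, each 0.5 mg/mL final.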

[7] = p53 small molecule agonists, cell-based qHTS assay with rat liver microsomes: qHTS cell viability counter screen (AID 1963580); also: nearly all actives have a fitted effect of over 45% in size
Summary of the method: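 Viability is assessed in parallel with the p53 reporter read: HCT-116 p53RE-bla cells receive compounds plus rat microsomes and NADPH (0.5 mg/mL final apiece), incubate 16 h at 37 C, and then CellTiter-Glo luminescence is recorded.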

[8] = p53 small molecule agonists, cell-based qHTS assay: qHTS cell viability counter screen (AID 1963581); also: nearly all actives have a fitted effect of over 45% in size
Summary of the method: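 p53RE-bla HCT-116 cells, compounds added 5 h after plating and incubated 16 h at 37 C. Cytotoxicity measured in the same wells as intracellular ATP by CellTiter-Glo luminescence after 30 min at room temperature.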

[9] = p53 small molecule agonists, cell-based qHTS assay (AID 1963582; active = well fitted activation curve with a large enough effect in the signal ratio in the repeat runs, not every such curve was filed as active; the % refers to the signal ratio)
Summary of the method: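 p53RE-bla reporter cells, compounds added in DMSO after 5 h plating, incubated 16 h at 37 C. Beta-lactamase read via 2 h room-temperature LiveBLAzer B/G FRET substrate, fluorescence intensity.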

[10] = target: 5-hydroxytryptamine receptor 2A (Homo sapiens) (UniProt P28223); assay: 5-hydroxytryptamine receptor 2A (HTR2A) small molecule antagonists, cell-based qHTS assay (AID 1963586); also: nearly all actives have a fitted effect of over 45% in size; also: potency is read from the fitted curve at half-maximal effect
Summary of the method: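 Antagonist-mode intracellular calcium assay: DOI (4 nM) added after 5 min compound pre-incubation at room temperature to dye-loaded HTR2A-CHO cells. Fluorescence followed for 3 min, sampled every second.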

[11] = target: 5-hydroxytryptamine receptor 2A (Homo sapiens) (UniProt P28223); assay: 5-hydroxytryptamine receptor 2A (HTR2A) small molecule agonists, cell-based qHTS assay (AID 1963587); also: nearly all actives have a fitted effect of over 30% in size; also: potency is read from the fitted curve at half-maximal effect
Summary of the method: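 CHO cells stably expressing human HTR2A, plated 18 h, loaded with calcium dye 1 h at 37 C. Agonist mode: compounds added and intracellular calcium fluorescence recorded kinetically for 2 min at 1 sec intervals.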

[12] = target: Muscarinic acetylcholine receptor M1 (Homo sapiens) (UniProt P11229); assay: Cholinergic receptor muscarinic 1 (CHRM1) small molecule antagonists, cell-based qHTS assay (AID 1963588); also: nearly all actives have a fitted effect of over 40% in size
Summary of the method: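 CHRM1-CHO calcium-flux assay, antagonist mode. Cells were seeded 18 h, dye-loaded 1 h at 37 C and given compound for 5 min at RT, then acetylcholine was added at 50nM. FDSS fluorescence was read 3 min; 15 concentrations, three runs.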

[13] = target: Muscarinic acetylcholine receptor M1 (Homo sapiens) (UniProt P11229); assay: Cholinergic receptor muscarinic 1 (CHRM1) small molecule agonists, cell-based qHTS assay (AID 1963589); also: nearly all actives have a fitted effect of over 35% in size
Summary of the method: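 CHO cells stably expressing human CHRM1 were loaded with calcium dye for 1 h at 37 C, then compound was added in agonist mode. Intracellular calcium fluorescence was followed kinetically at 1 s intervals. Fifteen concentrations were tested in three independent runs.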

[14] = cAMP Responsive Elements (CRE) small molecule agonists, cell-based qHTS assay (AID 1963590)
Summary of the method: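 CRE-bla HEK 293T cells, 2,000/well in DMEM with 10% dialyzed FBS and 25 mM HEPES, pre-incubated 18 h at 37 C, then exposed to compound 3 h at 37 C. Beta-lactamase reporter read with LiveBLAzer B/G FRET substrate after 2 h at room temperature.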

[15] = target: Beta-2 adrenergic receptor (Homo sapiens) (UniProt P07550); assay: Adrenergic beta2 receptor (ADRB2) small molecule antagonists, cell-based qHTS assay (AID 1963592); also: series mostly up to about 92 µM; nearly all actives have a fitted effect of over 50% in size
Summary of the method: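 Cells (CHO, stable ADRB2 overexpression) incubated 18-20hr at 37C; compounds added from DMSO; agonist mix (1nM isoproterenol, 100uM IBMX, 25uM Ro-20-1724) added; 0.5hr RT; d2-cAMP and anti-cAMP-cryptate added; 1hr RT; 665/615 nm read.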

[16] = target: D(2) dopamine receptor (Homo sapiens) (UniProt P14416); assay: Dopamine D2 receptor (DRD2) small molecule antagonists, cell-based qHTS assay (AID 1963595; active = well fitted inhibition curve with a large enough effect in the signal ratio in the repeat runs, with a control signal flat; the % refers to the signal ratio)
Summary of the method: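 HTRF cAMP read-out at 665 and 620 nm emission (340 nm excitation). Antagonist mode: compounds were tested against 12 nM quinpirole in DRD2-HEK293 cells, with 200 nM NKH477 raising cAMP and 0.1 mM Ro20-1724 blocking its breakdown.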

[17] = target: Beta-2 adrenergic receptor (Homo sapiens) (UniProt P07550); assay: Adrenergic beta2 receptor (ADRB2) small molecule agonists, cell-based qHTS assay (AID 1963593);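 also: CHO cells stably overexpressing human ADRB2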
Summary of the method: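 CHO cells stably over-expressing ADRB2 were plated overnight at 37C, then dosed with compounds plus a stimulation mix containing 100uM IBMX and 25uM Ro-20-1724 for 0.5hr at room temperature. cAMP was measured by HTRF competition, 1hr.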

[18] = target: D(2) dopamine receptor (Homo sapiens) (UniProt P14416); assay: Dopamine D2 receptor (DRD2) small molecule agonists, cell-based qHTS assay (AID 1963594); also: nearly all actives have a fitted effect of over 35% in size
Summary of the method: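 HEK293 cells stably expressing human DRD2, pre-treated with PDE inhibitor Ro20-1724 (0.1 mM final) and compound 10 min at room temperature, then stimulated with NKH477 (200nM […]) for 30 min. cAMP read by HTRF (665/620 nm).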

[19] = cAMP Responsive Elements (CRE) small molecule antagonists, cell-based qHTS assay (AID 1963591; active = well fitted inhibition curve with a large enough effect in the signal ratio in the repeat runs, not every such curve was filed as active; the % refers to the signal ratio)
Summary of the method: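 CRE-bla HEK293T cells plated 18 h, then given compound plus NKH477 at 0.25 uM final for 3 h at 37C. Beta-lactamase reporter read with LiveBLAzer B/G FRET substrate after 2 h at room temperature.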

[20] = target: KiSS-1 receptor (Homo sapiens) (UniProt Q969F8); assay: Human kisspeptin (KISS1R) small molecule agonists, calcium flux assay in KISS1R-HEK293 cells (AID 1920064; active = well fitted curve in the direction sought with a large enough effect in the repeat runs; an effect the other way counts as inactive or inconclusive)
Summary of the method: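 HEK293 cells stably expressing human KISS1R were loaded with calcium dye for 1 h at 37 C, then given compound; fluorescence (Ex/Em 480/540) was read kinetically for 3 min. Fifteen concentrations, triplicate.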
% is scaled to controls: 0 for no effect and ±100 for the full control effect.

Chain of 5-hydroxytryptamine receptor 2A (Homo sapiens) (P28223 whole entry, looked up): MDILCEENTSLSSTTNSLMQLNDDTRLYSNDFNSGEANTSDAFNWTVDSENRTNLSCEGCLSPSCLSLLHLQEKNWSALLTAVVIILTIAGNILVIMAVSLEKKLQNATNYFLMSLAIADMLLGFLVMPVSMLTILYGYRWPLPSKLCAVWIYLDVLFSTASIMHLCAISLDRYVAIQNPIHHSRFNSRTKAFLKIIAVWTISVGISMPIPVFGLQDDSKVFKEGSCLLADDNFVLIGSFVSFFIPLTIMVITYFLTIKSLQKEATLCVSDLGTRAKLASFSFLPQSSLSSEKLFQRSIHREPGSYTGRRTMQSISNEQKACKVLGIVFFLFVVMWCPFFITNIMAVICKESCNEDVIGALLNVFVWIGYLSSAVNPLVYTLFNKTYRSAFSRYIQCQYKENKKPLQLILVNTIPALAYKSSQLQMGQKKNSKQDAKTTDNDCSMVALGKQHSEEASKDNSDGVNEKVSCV
Chain of Beta-2 adrenergic receptor (Homo sapiens) (P07550 whole entry, looked up): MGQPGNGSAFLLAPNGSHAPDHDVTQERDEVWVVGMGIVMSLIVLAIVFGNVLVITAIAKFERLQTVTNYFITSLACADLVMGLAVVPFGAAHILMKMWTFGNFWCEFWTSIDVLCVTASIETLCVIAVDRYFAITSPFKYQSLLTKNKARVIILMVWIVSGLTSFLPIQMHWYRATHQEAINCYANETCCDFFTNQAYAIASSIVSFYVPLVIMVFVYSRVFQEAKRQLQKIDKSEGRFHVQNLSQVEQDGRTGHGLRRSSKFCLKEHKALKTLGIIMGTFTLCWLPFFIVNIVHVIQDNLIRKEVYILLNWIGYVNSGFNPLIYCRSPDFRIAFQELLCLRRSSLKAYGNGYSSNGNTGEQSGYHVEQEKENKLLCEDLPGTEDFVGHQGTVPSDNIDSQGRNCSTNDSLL
Chain of D(2) dopamine receptor (Homo sapiens) (P14416 whole entry, looked up): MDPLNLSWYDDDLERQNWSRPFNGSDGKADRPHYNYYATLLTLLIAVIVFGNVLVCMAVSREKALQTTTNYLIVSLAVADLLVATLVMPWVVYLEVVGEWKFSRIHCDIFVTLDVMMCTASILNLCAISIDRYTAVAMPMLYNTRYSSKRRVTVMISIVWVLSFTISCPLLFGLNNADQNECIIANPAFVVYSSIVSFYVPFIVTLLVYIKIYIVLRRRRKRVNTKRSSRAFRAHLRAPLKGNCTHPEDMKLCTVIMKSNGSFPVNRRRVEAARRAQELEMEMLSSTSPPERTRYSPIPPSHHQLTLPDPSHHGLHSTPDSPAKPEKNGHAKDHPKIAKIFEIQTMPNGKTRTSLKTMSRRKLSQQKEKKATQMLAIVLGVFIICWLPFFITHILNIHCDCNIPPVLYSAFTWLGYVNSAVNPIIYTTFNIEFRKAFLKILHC
Chain of Muscarinic acetylcholine receptor M1 (Homo sapiens) (P11229 whole entry, looked up): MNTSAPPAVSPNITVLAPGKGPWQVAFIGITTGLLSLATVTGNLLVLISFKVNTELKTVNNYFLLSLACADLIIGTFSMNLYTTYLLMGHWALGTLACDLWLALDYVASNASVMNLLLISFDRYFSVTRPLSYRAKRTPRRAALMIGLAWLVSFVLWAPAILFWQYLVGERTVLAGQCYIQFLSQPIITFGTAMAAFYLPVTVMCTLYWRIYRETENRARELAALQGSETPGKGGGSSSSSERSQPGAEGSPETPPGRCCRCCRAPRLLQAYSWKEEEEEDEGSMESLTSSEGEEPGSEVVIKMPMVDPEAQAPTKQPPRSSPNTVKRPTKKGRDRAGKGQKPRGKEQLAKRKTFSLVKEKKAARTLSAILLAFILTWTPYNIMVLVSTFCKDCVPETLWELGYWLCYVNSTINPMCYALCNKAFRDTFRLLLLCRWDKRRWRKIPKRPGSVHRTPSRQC
Chain of Gonadotropin-releasing hormone receptor (Homo sapiens) (P30968 whole entry, looked up): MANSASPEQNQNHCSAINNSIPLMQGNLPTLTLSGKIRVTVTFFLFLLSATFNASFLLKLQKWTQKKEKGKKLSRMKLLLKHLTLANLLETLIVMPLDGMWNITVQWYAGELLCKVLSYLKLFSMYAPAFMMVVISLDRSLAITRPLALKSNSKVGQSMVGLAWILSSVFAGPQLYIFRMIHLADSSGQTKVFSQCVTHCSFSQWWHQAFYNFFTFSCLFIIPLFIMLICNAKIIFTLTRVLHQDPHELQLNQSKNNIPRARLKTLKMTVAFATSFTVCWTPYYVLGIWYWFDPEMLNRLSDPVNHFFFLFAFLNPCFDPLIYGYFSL
Chain of KiSS-1 receptor (Homo sapiens) (Q969F8 whole entry, looked up): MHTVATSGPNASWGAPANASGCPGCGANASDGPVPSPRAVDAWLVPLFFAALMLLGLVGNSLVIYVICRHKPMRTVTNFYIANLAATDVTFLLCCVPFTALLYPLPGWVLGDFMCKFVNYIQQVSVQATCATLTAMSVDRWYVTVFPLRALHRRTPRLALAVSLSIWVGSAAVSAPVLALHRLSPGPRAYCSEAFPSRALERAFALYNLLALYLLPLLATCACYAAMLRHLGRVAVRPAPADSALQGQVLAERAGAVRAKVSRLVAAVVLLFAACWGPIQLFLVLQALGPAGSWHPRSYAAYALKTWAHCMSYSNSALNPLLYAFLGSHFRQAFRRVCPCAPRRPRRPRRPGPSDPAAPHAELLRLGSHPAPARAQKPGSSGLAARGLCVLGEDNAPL

Cn1nnc2c(C(N)=O)ncn2c1=O
inactive: Potency [1] | Potency [2] | Potency [3] | Potency [4] | Potency [5] | Potency [6] | Potency [7] | Potency [8] | Potency [9] | Potency [10] | Potency [11] | Potency [12] | Potency [13] | Potency [14] | Potency [15] | Potency [16]

NCC(=O)CCC(=O)O
inactive: Potency [1] | Potency [2] | Potency [3] | Potency [4] | Potency [5] | Potency [6] | Potency [7] | Potency [8] | Potency [9] | Potency [10] | Potency [12] | Potency [13] | Potency [14] | Potency [15] | Potency [17] | Potency [18] | Potency [16]

CCCCCCCCCCOCC(O)CN (stereo not drawn)
inactive: Potency [2] | Potency [3] | Potency [4] | Potency [5] | Potency [6] | Potency [7] | Potency [8] | Potency [9] | Potency [12] | Potency [13] | Potency [17] | Potency [18] | Potency [16]
active: Potency [1] 37.6 µM | Potency [10] 18.3 µM | Potency [11] 9.52 µM

O=C1c2ccccc2C(=O)C1c1ccc(Br)cc1
inactive: Potency [1] | Potency [2] | Potency [3] | Potency [4] | Potency [5] | Potency [6] | Potency [7] | Potency [8] | Potency [9] | Potency [10] | Potency [11] | Potency [12] | Potency [15] | Potency [17] | Potency [16]

CCOC(CN1CCN(CC(C)C(=O)c2ccccc2)CC1)c1ccccc1 (stereo not drawn)
inactive: activity change, negative = cytotoxicity [1] -17.1% [at 19 µM] | activity, positive = activation [2] 6.71% [at 19 µM] | activity change [3] -0.217% [at 11.8 µM, active compounds read high] | activation [4] -8.35% [at 13.5 µM] | activation [5] 1.1% [at 13.6 µM] | activity change, negative = cytotoxicity [6] 24.1% [at 13.5 µM] | activity change, negative = cytotoxicity [7] 0.0683% [at 13.5 µM] | activity change, negative = cytotoxicity [8] 9.5% [at 13.5 µM] | activation [9] -3.89% [at 13.5 µM] | activation [11] -20.7% [at 15.9 µM] | activity, negative = inhibition [12] -8.62% [at 12.6 µM] | activation [14] -1.09% [at 19 µM] | activity change, negative = inhibition [19] 10.1% [at 18.9 µM] | activity change, negative = inhibition [15] 4.02% [at 19 µM] | Potency [17] | activation [18] -24.3% [at 19 µM] | activity change, negative = inhibition [16] 9.08% [at 18.9 µM]

[Cl][Pt-2]([Cl])([Cl])[Cl]
inactive: Potency [1] | Potency [2] | Potency [3] | outcome [20] | Potency [5] | Potency [6] | Potency [7] | Potency [8] | Potency [10] | Potency [12] | Potency [13] | Potency [19] | Potency [15]

CCc1cccc(C)c1
inactive: Potency [1] | Potency [2] | Potency [3] | Potency [4] | Potency [5] | Potency [6] | Potency [7] | Potency [8] | Potency [9] | Potency [10] | Potency [12] | Potency [13] | Potency [14] | Potency [19] | Potency [15] | Potency [18] | Potency [16]

O=C(O)c1ccccc1C(=O)Nc1ccc(S(=O)(=O)Nc2nccs2)cc1
inactive: Potency [1] | Potency [2] | Potency [3] | Potency [4] | Potency [5] | Potency [6] | Potency [7] | Potency [8] | Potency [9] | Potency [10] | Potency [11] | Potency [13] | Potency [14] | Potency [19] | Potency [15] | Potency [17] | Potency [18] | Potency [16]

O=C(O)C(=O)Cc1c[nH]c2ccccc12
inactive: Potency [1] | Potency [3] | Potency [4] | Potency [5] | Potency [6] | Potency [7] | Potency [8] | Potency [9] | Potency [10] | Potency [11] | Potency [12] | Potency [13] | Potency [14] | Potency [15] | Potency [17] | Potency [18] | Potency [16]
active: Potency [2] 54.5 µM

Cc1c(N)cccc1[N+](=O)[O-]
active: Potency [2] 27.8 µM
inactive: Potency [1] | Potency [3] | Potency [4] | Potency [5] | Potency [6] | Potency [7] | Potency [8] | Potency [9] | Potency [11] | Potency [12] | Potency [14] | Potency [19] | Potency [15] | Potency [18] | Potency [16]

C=C(C)C(=O)OCCN(C)C
inactive: Potency [1] | Potency [2] | Potency [3] | Potency [4] | Potency [5] | Potency [6] | Potency [7] | Potency [8] | Potency [9] | Potency [10] | Potency [11] | Potency [12] | Potency [13] | Potency [14] | Potency [19] | Potency [15] | Potency [18] | Potency [16]

CC1CCc2c(N3CCC(O)CC3)c(F)cc3c(=O)c(C(=O)O)cn1c23 (stereo not drawn)
inactive: Potency [1] | Potency [2] | Potency [3] | Potency [4] | Potency [5] | Potency [6] | Potency [7] | Potency [8] | Potency [9] | Potency [10] | Potency [11] | Potency [12] | Potency [13] | Potency [15] | Potency [18]

NC(=O)c1ccncc1
inactive: Potency [1] | Potency [2] | Potency [3] | Potency [4] | Potency [5] | Potency [6] | Potency [7] | Potency [8] | Potency [9] | Potency [10] | Potency [11] | Potency [12] | Potency [13] | Potency [14] | Potency [19] | Potency [15] | Potency [18] | Potency [16]

Cc1ccccc1CCO
inactive: Potency [1] | Potency [2] | Potency [3] | Potency [4] | Potency [5] | Potency [6] | Potency [7] | Potency [8] | Potency [9] | Potency [10] | Potency [11] | Potency [13] | Potency [19] | Potency [15] | Potency [17] | Potency [18] | Potency [16]

NS(=O)(=O)c1ccc(Cl)c(S(N)(=O)=O)c1
inactive: Potency [1] | Potency [2] | Potency [3] | Potency [4] | Potency [5] | Potency [6] | Potency [7] | Potency [8] | Potency [9] | Potency [10] | Potency [12] | Potency [13] | Potency [14] | Potency [15] | Potency [17] | Potency [18] | Potency [16]
